This passage reports growth results from PubChem BioAssay (NCI).

Compounds without any hit were thinned out: in the full panel of roughly 83,000, 20% have a hit.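 The test compound was applied at a single concentration to cells in 96-well plates for 48 hours, and percent growth was recorded.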 Values without a mark were called inactive. Calls of active or inactive are those of the source. Rule for the calls: active = growth percent below 10; inactive = the rest.

Holding throughout (test): NCI-60 one-dose screen, 48 h (100 = growth as untreated, 0 = no growth, -100 = all killed)
Details in all cases: 10 µM unless noted

Assay [1] concerns SR leukemia.
Assay [2] has as its system RPMI-8226 leukemia.
The test system of assay [3] is OVCAR-8 ovarian.
Assay [4] relates to OVCAR-5 ovarian.
In assay [5] the test system is OVCAR-4 ovarian.
Assay [6] deals with SK-OV-3 ovarian.
The test system of assay [7] is IGROV1 ovarian.
Assay [8] has as its system HS 578T breast.
The test system of assay [9] is NCI/ADR-RES ovarian.

Turning to `CN1CCN(c2ccc(Nc3nc(NCCNS(=O)(=O)c4ccccc4)c4sccc4n3)cc2)CC1`, the growth is 117% in assay [1]; 102% in [2]; 106% in [3]; 102% in assay [4]; 92.5% in [5]; 107% in [6]. Besides, the growth is 95.9% in assay [7], 88.1% in [8] and 101% in assay [9].

Consider `O=C(O)c1ccc(-n2c(=O)n(-c3cccc(C(F)(F)F)c3)c(=O)c3cc(-c4ccc(F)cc4F)ccc32)cc1`, for which the growth is 8.91% (active) in [1]; -7.92% (active) in [2]; 13.9% in assay [3]; 24.8% in [4]; 31.2% in [5]; 2.5% (active) in [6]. In addition, the growth was 17.8% in [7], -4.81% (active) in assay [8] and 3.12% (active) in assay [9].

On to `CCOC(=O)C(=O)Nc1ccc2c(ccn2C(=O)c2cccc(F)c2)c1`, for which the growth in assay [1] is 96.3%; in [2], 101%; in assay [3] it was 93.1%; in assay [4] it was 92.4%; in [5], 101%; in [6], 103%. Moreover, the growth in assay [7] is 103%; in assay [8], 94.4%; in [9], 100%.

With `COc1ccc(-c2cc(-c3ccc(N4CCOCC4)cc3)n3c(n2)nc2ccccc23)cc1OC`, the growth was 70.3% in [1]; 57.5% in assay [2]; 82.5% in assay [3]; 108% in [4]; 87.9% in assay [5]; 118% in [6]. The growth in [7] is 95.1%; in [8] it was 98.2%; in assay [9], 87.9%.

On to `NS(=O)(=O)c1cccc(Nc2nc(SCC(=O)c3ccc(Cl)cc3)nc3c2CCC3)c1`, for which the growth in assay [1] is 98.7%; in [2], 97.3%; in assay [3], 82.8%; in assay [4], 103%; in assay [5], 95.8%; in assay [6], 95.7%. Besides, the growth in assay [7] was 99.8%; in assay [8], 81%; in assay [9] it was 96.7%.

As for `CN1CCN(CC#CCn2c3c(c4ccccc42)C[C@]2(C)[C@H]4CC=C5[C@@H]6CC(C)(C)CC[C@]6(C(=O)N6CCOCC6)CC[C@@]5(C)[C@]4(C)CC[C@H]2C3(C)C)CC1`, the growth in assay [1] was -4.82% (active); in [2] it was 45.5%; in assay [3], 84.8%; in [4], 87.2%; in assay [5], 88.1%; in assay [6] it was 103%. Further, the growth was 77.6% in assay [7], 91.3% in [8] and 76.8% in assay [9].

In the case of `COc1ccc([C@H]2C(=O)N(c3cc(OC)c(OC)c(OC)c3)[C@@H]2c2ccc(OC)c(O)c2)cc1`, the growth in assay [1] was 11.4%; in assay [2], 22.2%; in assay [3] it was 5.81% (active); in assay [4], 34.6%; in assay [5], 63.5%; in assay [6], 27.5%. The growth in [7] is 28.2%; in [8], 2.75% (active); in assay [9], 10.4%.

As to `COc1ccc(-c2c3c(cn2Cc2cccc(OC)c2)-c2oncc2CCC3)cc1`, the growth in assay [1] was 89.2%; in assay [2] it was 93.6%; in assay [3] it was 98.5%; in [4], 108%; in assay [5] it was 100%; in [6] it was 98.3%. Moreover, the growth was 94.3% in assay [7], 101% in assay [8] and 97% in [9].

Regarding `Cc1ccc(Nc2nc(SC(C)C)nc(-c3ccccc3)c2C#N)cc1`, the growth was 102% in assay [1]; 99% in assay [2]; 97% in assay [3]; 81.8% in assay [4]; 87.3% in assay [5]; 96.2% in assay [6]. The growth in assay [7] is 91%; in assay [8] it was 87.8%; in [9], 92.2%.

As for `COc1ccc(-c2nc(C#N)c(N3CCC(S(=O)(=O)N4CCOCC4)CC3)o2)cc1`, the growth in [1] is 83.8%; in [2], 101%; in [3], 106%; in assay [4], 97.1%; in assay [5], 97.8%; in [6], 107%. Further, the growth was 93% in assay [7], 102% in assay [8] and 97.2% in assay [9].

As to `C/C(=N\NC(N)=S)c1nnn(-c2ccc([N+](=O)[O-])cc2)c1C`, the growth in [1] was 110%; in assay [2], 103%; in assay [3], 98.6%; in assay [4], 98.7%; in assay [5], 108%; in [6], 104%. Further, the growth in assay [7] was 100%; in [8], 96.3%; in assay [9], 98.8%.

As to `CCOC(=O)c1cccnc1Nc1ccc(NC(=O)Nc2ccc(Cl)c(C(F)(F)F)c2)cc1`, the growth is 54% in [1]; 16% in [2]; 39.3% in assay [3]; 85.7% in [4]; 42.8% in assay [5]; 70.1% in assay [6]. Also, the growth in assay [7] was 29.9%; in assay [8] it was 84.5%; in assay [9], 35.3%.

For the compound `O=C1/C(=C/c2cc(F)cc(F)c2)Cc2cc3c(cc21)OCO3`, the growth in assay [1] is 18.4%; in [2], 52.3%; in assay [3], 42.5%; in assay [4] it was 65.3%; in assay [5], 61.9%; in assay [6] it was 35.6%. The figures for the growth in assay [7], in assay [8] and in [9] were 36.9%, 46.9% and 19.4%, respectively.
